Screening data from PubChem.
PTHR1 agonist = PTHR1 (human) receptor agonism; Q03431; HEK293 GP2 PTHR1 cells, GloSensor cAMP luminescence, 1 h; Potency, µM (doses to about 115 µM), for inactives: top-dose activation, most hits filed as activators; 410,000 tested, 0.075% active; further: nearly all actives have a fitted effect of over 55% in size
Target sequence (Q03431 whole entry, looked up): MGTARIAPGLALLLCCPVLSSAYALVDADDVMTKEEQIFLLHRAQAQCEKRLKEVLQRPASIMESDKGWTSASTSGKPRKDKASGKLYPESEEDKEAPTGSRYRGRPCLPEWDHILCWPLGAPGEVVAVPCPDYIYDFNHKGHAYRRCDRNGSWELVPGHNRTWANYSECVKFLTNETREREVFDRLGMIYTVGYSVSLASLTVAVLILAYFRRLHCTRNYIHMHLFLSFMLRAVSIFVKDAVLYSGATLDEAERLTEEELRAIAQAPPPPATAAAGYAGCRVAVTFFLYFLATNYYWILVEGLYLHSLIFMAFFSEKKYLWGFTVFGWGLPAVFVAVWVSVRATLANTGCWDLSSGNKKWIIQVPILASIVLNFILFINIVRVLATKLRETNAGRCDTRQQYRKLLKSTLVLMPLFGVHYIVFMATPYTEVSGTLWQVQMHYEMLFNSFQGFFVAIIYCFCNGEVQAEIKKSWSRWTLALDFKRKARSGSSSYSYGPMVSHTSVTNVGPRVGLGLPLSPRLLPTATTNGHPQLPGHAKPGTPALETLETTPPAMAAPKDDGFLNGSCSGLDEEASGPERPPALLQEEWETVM
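HEK-293-derived GP2 cells expressing PTHR1 and a GloSensor cAMP reporter, 3,000/well, plated overnight, given luciferin plus IBMX (each 0.5 mM as added) for 1 h at 37 °C, then compound for 1 h at 37 °C. Luminescence was read after 15 min at room temperature.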
GLP1R inv ag = acts as inverse agonist at human GLP-1 receptor; HEK293 GLP-1R CRE-luciferase, luminescence, 24 h; GLP-1R form is constitutively active; P43220; AID 624417; 410,000 tested, 1.6% active; Potency, µM (top dose mostly 38.3 µM), for the others: at the highest dose activity change, negative = inhibition, usual class: inhibitors; further: on the % scale 0 is the no-effect control and ±100 the full control effect; nearly all actives have a fitted effect of over 55% in size
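Cells are plated, allowed 12 hours at 37 deg C, then treated with compounds for 24 hr before luciferase detection reagent is added and luminescence is read after 12 min at room temperature. The HEK293 line carries constitutively active GLP-1R with a cAMP-responsive reporter.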
GLP-1R agonist = agonists of human GLP-1 receptor | P43220 | HEK293 GLP-1R CRE-luciferase, luminescence, 4-6 h; cells express a hypersensitive GLP-1R form | Potency, µM (doses to about 45.6 µM), inactives show at the top dose activation, usual class: activators | 380,000 tested, 0.007% active; further: % of control where 0% means no effect
HEK293 tox = cytotoxicity counter-screen for GLP-1 receptor inverse agonists. AID 624418. 410,000 tested, 0.13% active. HEK293 cAMP-luciferase reporter cells, luminescence, 24 h. Potency, µM (doses to about 38.3 µM), for inactives: at the highest dose activity change, negative = inhibition, hits mostly inhibitors;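 further: loss of luciferase light is scored as toxicity; on the % scale 0 is the no-effect control and ±100 the full control effect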
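A 23 nL compound transfer followed 12 hours of cell culture at 37 deg C; exposure then lasted 24 hr. Luciferase assay detection reagent was dispensed and plates read for luminescence after a 12 min room-temperature wait.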
* hit, by the source's call; i = inactive; u = inconclusive; x = not tested or not shown; [ ] = remark or other dose. Shown are actives, neighbours in structure and some others; about 1.7% of the full set was active somewhere. The call rests on the fitted dose curve; in most records, active means well fitted curve in the direction sought with a large enough effect; inconclusive means small, poorly fitted or top-dose-only effect, or another doubt; inactive means no such curve, though single readings can be large; an effect the other way counts as inactive or inconclusive. Potency means the concentration at half of the fitted maximal effect.

SMILES	PTHR1 agonist	GLP1R inv ag	GLP-1R agonist	HEK293 tox
CCOc1ccc(-c2nn(-c3ccccc3)cc2C2NC(=O)NC(C)=C2C(=O)OC(C)C)cc1 (stereo not given)	i	u	-1%	-8%
CC1CC(C)CN(S(=O)(=O)c2ccc(NC(=O)CN3CCCCCC3)cc2)C1 (stereo not given)	-4%	11µM*	11%	u
COc1ccccc1OCCn1c(COc2cc(C)ccc2C)nc2ccccc21	-3%	8%	x	-3%
Cn1c(Cc2cccs2)nnc1SCC(=O)N1CCCc2ccccc21	i	-9%	-5%	-14%
Cc1ccc(Cl)cc1-n1ncc2c(NCCc3ccccc3)ncnc21	-42%	u	x	-3%
O=C1c2ccccc2S(=O)(=O)N1Cc1nc2ccccc2s1	-6%[57.5 µM]	4µM*	-21%	-7%
Cc1cc2c(cc1S(=O)(=O)Nc1ccc(C(C)C)cc1)OCCN2C	-63%	-16%	x	2%
Cc1cc(NC(=O)c2sc(Nc3cccc(C(F)(F)F)c3)nc2N)no1	-16%[57.5 µM]	5µM*	0%	8%
CC(C)CCN1C(=O)N(c2ccccc2)C(=O)C1CC(=O)Nc1ccc(Cl)cc1 (stereo not given)	i	10µM*	x	1%
Cc1c(Cl)cccc1-n1nc(C)c2c(C)cc(=O)n(CC(=O)N3CCCc4ccccc43)c21	i	-21%	x	-2%
COc1cccc(NC(=O)CN(C)C(=O)/C=C/c2cn(-c3ccccc3)nc2-c2ccc(C)cc2)c1	i	2µM*	-7%	6%
CC1CCN(C(=O)Cn2cc(SCC(=O)NCc3ccccc3Cl)c3ccccc32)CC1	-84%	10µM*	x	-24%
Cc1cccc(N(Cc2ccccc2)C(=O)CCl)c1	-51%	10µM*	1%	-27%
CCN1CCN(C(=O)Cn2nc(-c3ccc(Cl)cc3)ccc2=O)CC1	-7%	2.8µM*	9%	12%
N#CC(C#N)=C(N)CSc1cccc[n+]1[O-]	i	u	1%	4.5µM*
CCOC(=O)CCc1ccc(NC(=O)/C=C/c2ccc([N+](=O)[O-])o2)cc1	-39%	u	5%	11µM*
COC(=O)C1=C(C)NC(C)=C(C(=O)OCCN2CCN(C(c3ccccc3)c3ccccc3)CC2)C1c1cccc([N+](=O)[O-])c1 (stereo not given)	x	x	-2%	x
Cc1ccc2nc(N3CCN(CCO)CC3)nc(-c3ccccc3)c2c1	i	6.3µM*	21%	68%
Cc1ccc(S(=O)(=O)N2CCN(C(=O)c3c(C)nn(-c4ccccc4)c3Cl)CC2)cc1	i	-8%	-1%	16%
Cc1cc(C)cc(-n2c(C)nc3cc(C(=O)NCc4ccccc4Cl)ccc32)c1	i	11µM*	x	u
O=C(/C=C/NNC(=O)c1ccccc1)c1ccccc1	-17%[57.5 µM]	u	-4%	3.2µM*
COc1ccc(CCNc2nc3c(c(=O)n(C)c(=O)n3C)n2Cc2ccccc2Cl)cc1OC	i	1%	x	3%
CCOc1ccc(NC(=O)C2C(c3ccccc3)C2(Cl)Cl)cc1 (stereo not given)	-46%	u	17%	-19%
C(=N\Nc1nc2ccccc2[nH]1)/c1ccccn1	-95%	u	-12%	11µM*
O=C(c1cccc(Br)c1)c1cn(-c2ccccc2)nc1C(=O)c1ccccc1	i	3.5µM*	0%	7%
SMILES	PTHR1 agonist	GLP1R inv ag	GLP-1R agonist	HEK293 tox
COc1ccc(/C=N/OCC(=O)NCC(C)C)c(OC)c1	-11%	-6%	0%	1%
CCOC(=O)c1c(C)sc(-c2c(-c3ccc(OC)c(F)c3)[nH]c3c2c(=O)[nH]c(=O)n3C)c1O	i	-5%	x	-2%
CN(C)CCCNC(=O)c1ccccn1	i	7%	-4%	-3%
C/C(=N\NC(=O)c1ccccc1)c1ccccc1Br	i	u	9%	5µM*
O=C(c1ccc(OC2CCN(Cc3ccccc3C(F)(F)F)CC2)cc1)N1CCCCC1	-34%	5µM*	-4%	u
NC(N)=N/N=C/c1cccc(Cl)c1Cl	-8%	10µM*	0%	u
CCCCN1C(=S)NC[C@@H]1Cc1cccc2ccccc12	-66%	u	14%	u
CCCCSc1nc2c([nH]1)c(=S)n(C)c(=O)n2C	-10%	u	-7%	u
CCC(C(=O)Nc1cc(F)ccc1F)n1nc(C)c2c(C)n(-c3ccc(C)cc3)nc2c1=O (stereo not given)	-43%	10µM*	4%	-8%
Cc1ccc(Cl)cc1NC(=O)N1CCC(CN2CCc3ccccc3C2)CC1	-23%	-18%	x	0%
S=c1nc2ccccc2c2nc(-c3ccccc3Cl)[nH]n12	-10%	u	-5%	-48%
COc1ccccc1NC(=O)Nc1nc(CC(=O)Nc2ccc(OC)c(OC)c2)cs1	i	8%	6%	8%
COC(=O)c1ccc(C2c3[nH]c4ccccc4c3C[C@H]3C(=O)N(C4CCN(Cc5ccccc5)CC4)CC(=O)N23)cc1 (stereo not given in full)	u	10µM*	-1%	-13%
Cc1onc(-c2ccccc2Cl)c1C(=O)O/N=C(\N)c1ccccc1	i	10µM*	16%	u
CCCCN1CC(COCc2ccccc2)Oc2cccc(Oc3cc(C)c(C)c(C)c3)c2S1(=O)=O (stereo not given)	-39%	2.8µM*	-2%	-22%
COc1ccccc1CNC(=O)C1CCN(S(=O)(=O)c2c(C)noc2/C=C/c2c(C)cc(C)cc2C)CC1	i	9%	x	2%
Cc1ccc(S(=O)(=O)N2CCC(n3c(C)nc4cccnc43)CC2)c(C)c1	-52%	-19%	x	4%
O=C(OCc1ccccc1)N1CCC2CC1c1cc(N3CCOCC3)ccc12 (stereo not given)	-48%	u	10%	15%
CN(CC(=O)Nc1ccccc1Cl)C(=O)c1ccc(Cl)c(S(=O)(=O)N2CCCCCC2)c1	-31%	u	13%	-16%
CCN(CC)CCNC(=O)c1ccc(NC(=O)c2ccc(Cl)c(S(=O)(=O)N3CCCCCC3)c2)cc1	-7%	4µM*	u	u
CCCCCCC(=O)O[C@@H]1CC[C@H]2[C@@H]3CCc4cc(O)ccc4[C@H]3CC[C@]12C	x	x	1%	x
Cc1ccc(C)c(C(C)NC(=O)C2CCCC2)c1 (stereo not given)	i	-18%	-6%	6%
CN(C)S(=O)(=O)c1ccc2c(c1)N(CC(=O)N1CCN(c3ccccc3F)CC1)CCS2	i	3%	1%	5%
COc1c(Cl)cc(C(=O)N(Cc2ccc(C)o2)C2CCS(=O)(=O)C2)cc1Cl (stereo not given)	i	-12%	x	-1%
CCN1CCN(c2cc(C(C)C)nc3c(-c4ccccc4)c(C)nn23)CC1	i	4µM*	20%	u
